Reference: PubChem BioAssay AID1210 (NMMLSC, 2008)
Activity calls are given as the source filed them.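 Rule for the calls: active = blocks over 70% of labeled estradiol binding at 10 µM, or over a set limit at 100 nM; inactive = the rest.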

Biological target: Estrogen receptor beta (Homo sapiens) (UniProt Q92731)
Assay: ERbeta ligand binders by competition, primary screen, cell-based, Cos7 ERbeta-GFP, flow cytometry (AID 1210);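 note: 0% = DMSO vehicle wells and 100% = complete loss of labeled estradiol signal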
Details: fluorescent estrogen binding, stronger effect = higher value
[1] = ligand binding inhibition, at 0.1 µM

Estrogen receptor beta (Homo sapiens), sequence (Q92731 whole entry, looked up): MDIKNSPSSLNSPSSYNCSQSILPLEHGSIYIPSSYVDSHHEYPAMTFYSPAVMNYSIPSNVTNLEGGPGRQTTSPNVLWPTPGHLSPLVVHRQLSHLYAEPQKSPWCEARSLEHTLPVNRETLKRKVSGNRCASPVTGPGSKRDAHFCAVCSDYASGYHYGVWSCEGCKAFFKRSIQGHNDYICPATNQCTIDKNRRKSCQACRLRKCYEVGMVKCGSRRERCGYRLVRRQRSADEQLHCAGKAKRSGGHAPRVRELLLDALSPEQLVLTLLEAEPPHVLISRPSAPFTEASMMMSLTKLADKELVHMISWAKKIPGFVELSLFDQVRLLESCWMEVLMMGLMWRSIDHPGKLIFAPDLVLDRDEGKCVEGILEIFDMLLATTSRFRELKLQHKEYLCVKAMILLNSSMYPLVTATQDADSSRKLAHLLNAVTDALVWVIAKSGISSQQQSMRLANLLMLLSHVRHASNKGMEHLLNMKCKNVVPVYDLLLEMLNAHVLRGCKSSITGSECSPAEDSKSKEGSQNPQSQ

| SMILES | inhibition (at 10 µM) | inhibition [1] [%] |
| --- | --- | --- |
| O=C(O)C1OC(Oc2c(-c3ccc(O)c(O)c3)oc3cc(O)cc(O)c3c2=O)C(O)C(O)C1O (centres undefined) | 55% (inactive) | 2 |
| CCc1nc2sc3ccccc3c(=O)c2c(=O)n1Cc1ccco1 | 46% (active) | 66 |
| NC(=O)c1cccc2c1C(=O)N(C1CCCCC1)C2 | 3% (inactive) | 4 |
| CCO/C([O-])=N/c1c[n+](N2CCOCC2)no1 | 21% (inactive) | 44 |
| Cc1cc(C)n2nc(SCc3cc(=O)oc4cc(O)ccc34)nc2n1 | 19% (inactive) | 19 |
| CCc1nc(N)nc(N)c1-c1ccc(Cl)cc1 | 38% (inactive) | 25 |
| Cc1ccc(C(=O)CSC2=C(C#N)C(c3ccco3)CC(=O)N2)c(C)c1 (centres undefined) | 54% (inactive) | 14 |
| O=C(Oc1ccc2c(c1)OCO2)c1cc2c(s1)CCC2 | 52% (inactive) | 48 |
| COc1ccc(C)cc1-n1nnnc1SCC(=O)NC(=O)NCc1ccco1 | 61% (inactive) | 12 |
| Cc1ccccc1Nc1nnc(SCC(=O)NC(=O)NCc2ccco2)s1 | 0% (active) | 67 |
| Cc1nn(-c2ccccc2)c(Cl)c1/C=N/Nc1ccc(S(=O)(=O)Nc2ccccc2C(=O)O)cc1[N+](=O)[O-] | 15% (inactive) | 53 |
| CCOC(=O)Cc1cc(=O)n2[nH]c(-c3ccc(C)cc3)cc2n1 | 19% (inactive) | 15 |
| c1ccc(Cc2nnc3sc(-c4ccco4)nn23)cc1 | 18% (inactive) | 60 |
| CCn1c(SCC(=O)Nc2ccc3c(c2)oc2ccccc23)nnc1-c1ccc(N)cc1 | 56% (inactive) | 18 |
| COC(=O)c1ccc(CC(=O)c2ccc(O)cc2O)o1 | 44% (inactive) | 20 |
| NC(=O)c1oc2ccccc2c1NC(=O)c1nc2ccccc2s1 | 39% (inactive) | 10 |

| SMILES | inhibition (at 10 µM) | inhibition [1] [%] |
| --- | --- | --- |
| COc1cc(C(=O)Nc2nnc(-c3sccc3C)s2)cc(OC)c1OC | 52% (inactive) | 34 |
| CCOC(=O)C1=c2/c(=C/c3ccccc3OC)c(N)c(C#N)n2C(=O)C(c2ccccc2OC)S1 (centres undefined) | 34% (inactive) | 46 |
| COc1cccc(C2Nc3c(F)cc(Br)cc3C3C=CCC32)c1OC (centres undefined) | 40% (active) | 74 |
| CCOc1ccc(CC2S/C(=N/c3ccccn3)NC2=O)cc1 (centres undefined) | 16% (inactive) | 15 |
| CC(=O)NC12CC3CC(C1)CC(C(=O)OCC(=O)Nc1ncc(Cl)c(C)c1Cl)(C3)C2 | 12% (inactive) | 3 |
| CC(Oc1ccc(Cl)cc1Cl)C(=O)Nc1ccc2oc(-c3ccncc3)nc2c1 (centres undefined) | 50% (inactive) | 27 |
| O=C(Nc1ccccc1N1CCOCC1)c1cc(-c2ccco2)nc2ccccc12 | 56% (inactive) | 28 |
| Cc1cccc(N2CSC3=C(C#N)C(c4ccc(C)o4)CC(=O)N3C2)c1 (centres undefined) | 35% (inactive) | 21 |
| COc1ccc(OC)c(N2C(=O)[C@@H]3C(c4ccccc4Cl)=NO[C@@H]3C2=O)c1 | 52% (inactive) | 30 |
| O=S(=O)(NCC(O)COCc1ccco1)c1cccs1 (centres undefined) | 12% (inactive) | 20 |
| COc1ccccc1N1CCN(C(=O)c2cc3c(s2)CCC3)CC1 | 22% (inactive) | 4 |
| O=C(O)c1ccc2c(c1)[C@@H]1C=CC[C@@H]1[C@H](c1ccccn1)N2 | 0% (inactive) | 25 |
| CCOC(=O)c1ccc(NC(=O)CSc2nc(C)cc(=O)[nH]2)cc1 | 30% (inactive) | 2 |
| COc1ccc(N2C(=O)c3ccccc3NC2c2ccc(OC)c(COc3ccccn3)c2)cc1 (centres undefined) | 40% (inactive) | 9 |
| NC(=O)c1c(NC(=O)c2cccs2)sc2c1CCCCCC2 | 54% (inactive) | 42 |
| CC1(C)N=C(N)N=C(N)N1c1ccc(C(=O)O)cc1 | 22% (inactive) | 11 |
